Screens from PubChem.
In the library only some 19% were active in any assay of this set; here they are far more common.
HepG2 tox – qHTS for Inhibitors of TGF-b: Cytotox Counterscreen. 0.76% of 410,000 active. HepG2 CAGA-GFP viability, ATP luminescence, 18 h. Potency, µM (top dose mostly 46.1 µM), hits mostly cytotoxic
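CellTiter-Glo luminescence gave cytotoxicity after 18 hours at 37 degrees C. The cells were HepG2 CAGA-GFP in 1% FBS DMEM, stimulated with 500 pg/mL TGF-beta after compound addition. %Activity was normalised to no-cell wells (complete cell-killing) and DMSO (no toxicity), and curves were fitted and classified.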
S-ASM inh – Inhibitors of Secretory Acid Sphingomyelinase (S-ASM): qHTS | placental ASM, HMU-PC fluorogenic substrate, 60 min | Potency, µM (series often up to 57.5 µM), hits mostly inhibitors | 0.006% of 340,000 active | AID 504937, 2011
Target sequence (P17405 47-631 limits assumed): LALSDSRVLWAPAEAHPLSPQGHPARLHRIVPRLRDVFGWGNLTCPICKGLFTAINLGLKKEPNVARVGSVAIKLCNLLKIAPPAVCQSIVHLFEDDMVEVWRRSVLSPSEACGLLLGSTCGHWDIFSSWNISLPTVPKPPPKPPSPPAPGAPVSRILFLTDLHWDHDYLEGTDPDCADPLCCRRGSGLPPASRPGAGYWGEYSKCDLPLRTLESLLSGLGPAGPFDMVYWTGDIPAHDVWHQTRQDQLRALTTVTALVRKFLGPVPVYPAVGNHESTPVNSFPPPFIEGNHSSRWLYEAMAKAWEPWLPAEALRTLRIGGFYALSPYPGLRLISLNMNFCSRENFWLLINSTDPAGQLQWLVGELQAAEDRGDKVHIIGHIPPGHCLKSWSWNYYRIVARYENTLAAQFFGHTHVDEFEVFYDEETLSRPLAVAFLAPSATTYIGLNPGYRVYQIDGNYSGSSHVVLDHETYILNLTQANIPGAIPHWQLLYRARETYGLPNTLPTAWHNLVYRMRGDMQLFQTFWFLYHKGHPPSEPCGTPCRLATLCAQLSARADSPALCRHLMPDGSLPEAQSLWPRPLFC
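Human placenta-derived ASM enzyme was preincubated with compound for 10 minutes at room temperature, then given fluorogenic substrate HMU-PC0 (9 uM final) for 60 minutes at 37 °C; a pH 10 stop preceded fluorescence reading at Ex 386/Em 447 nm.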
DT40 TDP1 no CPT – qHTS for Inhibitors of human tyrosyl-DNA phosphodiesterase 1 (TDP1): qHTS in cells in absence of CPT | DT40 Tdp1-/- hTDP1 cells, no CPT, ATP luminescence, 48 h | Potency, µM (series often up to 46.2 µM), actives largely listed as inhibitors | 15% of 420,000 active; further: nearly all actives have a fitted effect of over 55% in size
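A cellular qHTS used chicken DT40 cells lacking endogenous Tdp1 but carrying stably transfected human TDP1. Compounds were applied without camptothecin, and cell growth kinetics were judged by ATP-dependent luminescence after ≥48 hr.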
DT40 TDP1 CPT – qHTS for Inhibitors of human tyrosyl-DNA phosphodiesterase 1 (TDP1): qHTS in cells in presence of CPT | chicken DT40 Tdp1-/-;hTDP1 cells + 20 nM CPT, ATP luminescence, 48 h | Potency, µM (series often up to 46.2 µM), usual class: inhibitors | 12% of 420,000 active | AID 686979, 2013; further: nearly all actives have a fitted effect of over 55% in size
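Chicken DT40 Tdp1-/- cells stably complemented with human TDP1 were seeded at 400 cells/well in medium containing 20 nM camptothecin, exposed to pin-transferred compounds, and grown at 37 °C for at least 48 hr. Viability was read as ATP luminescence.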
TGFb SMAD3 inh – qHTS for Inhibitors of TGF-b; HepG2 CAGA-GFP TGF-b/SMAD3 reporter, GFP fluorescence, 18 h; TGF-beta stimulated, 500 pg/mL final; Potency, µM (highest dose often 46.1 µM), actives largely listed as inhibitors; 1.2% of 410,000 active; AID 588855, 2011; further: nearly all actives have a fitted effect of over 65% in size
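HEPG2 CAGA-GFP, 1000 cells/well; 2 h settle, 37 C; cpd via pin tool; TGF-b 500 pg/mL final; 18 h, 37 C; GFP imaging ex488/em500-530; %Activity normalised to -TGF-b and +DMSO controls; CRC fit, curve class.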
IL1B secr inh – qHTS for Inhibitors of Inflammasome Signaling: IL-1-beta AlphaLISA Primary Screen | THP-1 LPS/ATP IL-1B secretion, AlphaLISA, 16 h; active compounds read low | activity change, % at 57.5 µM | 4.7% of 360,000 active | AID 743279, 2014; in the data active means activity change below about -50%; inconclusive means mostly about -30% to -49%
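THP-1 cells pretreated 1 hr with compounds (up to 57.5 uM final), then stimulated with LPS (250 ng/mL final) plus ATP (1.25 mM final); secreted IL-1B measured by AlphaLISA after 16 hr, decreased signal indicating inhibition.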
Each line names hits and unclear results; the compound was inactive in the other large screens. Unless noted, the call rests on the fitted dose curve; in most records, active means well fitted curve in the direction sought with a large enough effect; inconclusive means small, poorly fitted or top-dose-only effect, or another doubt; inactive means no such curve, though single readings can be large; an effect the other way counts as inactive or inconclusive.

CC1(C)C2CC=C(/C=N/NC(=O)c3ccc(O)cc3)C1C2 (configuration not stated)	IL1B secr inh -54
O=C(Nc1ccc(Cc2ccc(NC(=O)Nc3cccnc3)cc2)cc1)Nc1cccnc1	none (no result: S-ASM inh)
COc1ccccc1NC(=O)C1CCCN(S(=O)(=O)c2ccc3c(c2)CC(C)N3C(C)=O)C1 (configuration not stated)	DT40 TDP1 no CPT 7.3µM, DT40 TDP1 CPT inconclusive
COc1ccc(Cl)cc1C(=O)CSc1nnnn1C1CCCC1	DT40 TDP1 no CPT 18µM, DT40 TDP1 CPT 16µM, IL1B secr inh inconclusive
CCOC(=O)C1=C(Cn2cnc3ccccc32)NC(=O)NC1c1cc(C)ccc1C (configuration not stated)	DT40 TDP1 no CPT 23µM, DT40 TDP1 CPT 26µM, TGFb SMAD3 inh inconclusive
CCN(CC)CCn1c(-c2ccccc2)csc1=Nc1ccccc1	DT40 TDP1 no CPT 16µM, DT40 TDP1 CPT inconclusive, TGFb SMAD3 inh 13µM (no result: S-ASM inh, IL1B secr inh)
COc1ccc(/C=C/C(=O)N(C)C2(C)CCS(=O)(=O)C2)cc1 (configuration not stated)	none
CC(=O)NCC(=O)NCC1Cc2cc(C)cc(-c3ccccn3)c2O1 (configuration not stated)	none (no result: HepG2 tox, S-ASM inh, TGFb SMAD3 inh, IL1B secr inh)
COc1ccc([N+](=O)[O-])cc1NC(=O)C1C2C=CC(C2)C1C(=O)O (configuration not stated)	none
CC(CNC(=O)CN(C)CC(=O)Nc1ccccc1Br)c1ccccc1 (configuration not stated)	none
COc1ccc(NC(=O)COc2cc(C)cc(C)c2)cc1S(=O)(=O)N1CCCCC1	DT40 TDP1 no CPT 8.2µM, DT40 TDP1 CPT 7.3µM
CC1Cc2ccccc2N1C(=O)COc1nc2ccccc2nc1N1CCOCC1 (configuration not stated)	DT40 TDP1 no CPT 9.2µM, DT40 TDP1 CPT 7.31µM, TGFb SMAD3 inh inconclusive
COc1ccc(C)cc1NC(=O)N1CCN(c2cc(-c3noc(C)n3)ccc2C)CC1	DT40 TDP1 no CPT 23µM, DT40 TDP1 CPT inconclusive, TGFb SMAD3 inh inconclusive (no result: S-ASM inh, IL1B secr inh)
O=C(Cn1cnc2c(NCc3ccccc3)ncnc21)NCC1CCCO1 (configuration not stated)	none
COCCn1c(C)cc(O)c(C(c2ccccc2)N2CCN(c3ccccc3F)CC2)c1=O (configuration not stated)	none (no result: S-ASM inh, IL1B secr inh)
COc1ccccc1NC(=O)Cn1c(=O)n(Cc2ccc3c(c2)OCO3)c(=O)c2oc3ccccc3c21	none (no result: S-ASM inh, IL1B secr inh)
c1ccc2c(-c3cnc4cccnn34)cncc2c1	DT40 TDP1 CPT inconclusive (no result: S-ASM inh)
Cc1nc(-c2ccc(F)cc2)sc1CCNC(=O)c1ccccc1C(F)(F)F	DT40 TDP1 no CPT inconclusive, DT40 TDP1 CPT inconclusive (no result: S-ASM inh, IL1B secr inh)
O=C(COc1ccc2ccccc2c1)NNC(=O)C(=O)Nc1ccccc1	none
